# Assay results taken from the supplement of paper PMC10338343.
# ± gives the standard deviation. Whole data set: some 8,200 sequences, median “pre-steady-state target cleavage rate” near 0.024, cut for the highest 2% near 1.3. The sample holds the highest values, similar sequences and a random draw of the others, so the mix is not that of the screen.
# Tested on: MIWI (PIWIL1) piRISC loaded with L1MC piRNA (30 nt)
# Test: pre-steady-state target cleavage rate (min^-1); MIWI and MILI are mouse PIWI proteins and EfPiwi is from a freshwater sponge; tags in brackets are library labels; higher = faster piRNA-guided slicing of the target
# Settings: guide: L1MC piRNA 5'p-UAACUAAAUACUAUGCAAGCUGUAGGUCCU
# Method: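 Cleave-'n-Seq: a library of target RNAs (target site embedded in constant flanks, ACAGCATTCCGCGTTAGTGATATCCG... 5' flank; DNA-blocked outside the site) at 0.1 nM was incubated with 1 nM active mouse MILI or MIWI piRISC (synthetic 5'-monophosphorylated piRNA guide) with or without 500 nM mouse GTSF1 at 33 °C for 1 min to 16 h. Uncleaved targets were sequenced and normalised to non-target controls, and the pooled three trials were fitted to a burst-and-steady-state model to give the pre-steady-state cleavage rate (min^-1; k3 is constrained to at most 1e-4). Sequence is the target site only; target names encode pairing extent (gX:gY) and contiguous / 1-mismatch / 2-mismatch / bulge geometry. Fits with R² ≤ 0 are excluded.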
# [1] = auxiliary factor: 500 nM mouse GTSF1
# [2] = auxiliary factor: none (no GTSF1)
Sequence,pre-steady-state target cleavage rate [1],pre-steady-state target cleavage rate [2]
AGGACCUACAGCUUGGAUAGUAUUUAGAUA,0.527 ± 0.057,0.0218 ± 0.0053
AGGACCUACAGCUUGCAUAGUAUAUUAGUUA,1.18 ± 0.097,0.0609 ± 0.015
UGUGACCUACAGCUUGCAUAGUAUUUAGUUA,1.45 ± 0.063,0.0959 ± 0.018
UCGACCAUGAGCUUGCAUAGUAUUUAGUAA,0.804 ± 0.049,0.0343 ± 0.0083
UCCACCUCACAGCUUGCAUAGUAUUUAGUUA,1.06 ± 0.051,0.0701 ± 0.012
UCCAGCCUACAGCUUGCAUAGUAUUUAGUUA,1.32 ± 0.062,0.0623 ± 0.0092
UCCUGGAACAGCUUGCAAUGUAUUUAGUAA,0.146 ± 0.018,0.00598 ± 0.003
UCCUGGAACAGCGUUGCAUAGUAUUUAGUUA,0.939 ± 0.055,0.0303 ± 0.0056
UCCUCUUACAGCUUGCAUAGUAUUUAGUUA,1.62 ± 0.055,0.061 ± 0.0099
UCCACCUUCAGCUUGCAUAGUAUUUAGUAA,0.628 ± 0.038,0.0237 ± 0.0045
UCCACCUACAGUUUGCAUAGUAUUUAGUUA,0.892 ± 0.072,0.0474 ± 0.0076
UGCACCUACAGCUUGCAUAGUAUUUAGUAA,1.17 ± 0.11,0.0465 ± 0.0097
AGGUCCUACAGCUUGCAAAGUAUUUAGUUA,1.35 ± 0.043,0.0532 ± 0.01
AGGACCUACAGCUUGCAUAGUAUUUUCUUA,0.33 ± 0.049,0.03 ± 0.0093
UCCUGGAUCAGCUUGCAUAGUAUUUUGAUA,0.17 ± 0.032,0.0123 ± 0.004
UCGACCUUCAGCUUGCUUAGUAUUUAGUUA,1.33 ± 0.05,0.0363 ± 0.0088
UCCUGCUACAGCUUGCAUAGUAUUUAGUCUA,0.156 ± 0.025,0.00747 ± 0.0028
UCGACCUACAGCUAGCAUAGUAUUUAGUUA,1.28 ± 0.053,0.0292 ± 0.0072
UCCUGCAACAGCUUGCAUUGUAUUUAGUUA,0.964 ± 0.068,0.0397 ± 0.01

Sequence,pre-steady-state target cleavage rate [1],pre-steady-state target cleavage rate [2]
UCGACCUUGAGCUUGCAUAGUAUUUAGUUA,0.789 ± 0.057,0.0478 ± 0.0086
UGGUCCUACAGCUUGCAUAGUAUUUAGUUA,1.16 ± 0.052,0.0862 ± 0.015
UGGAGGAACAGCUUGCAUAGUAUUUAGUUA,1.26 ± 0.049,0.0795 ± 0.015
UCGAGCUAGAGCUUGCAUAGUAUUUAGUUA,0.962 ± 0.051,0.0483 ± 0.0092
AGGACCUACAGCUUGCAUGUAUUUAGUUA,0.485 ± 0.048,0.00718 ± 0.0034
AGCUGCUACAGCUUGCAUAGUAUUUAGUUA,1.49 ± 0.07,0.0697 ± 0.012
AGGACCUACAGCUUGCAUACAUUUUAGUUA,0.0106 ± 0.0061,
UCGACCUAGAGCUUGCUUAGUAUUUAGUUA,1.34 ± 0.048,0.0282 ± 0.0063
UCCUGGAUCAGCAUGCAUAGUAUUUAGAUA,0.375 ± 0.034,0.00494 ± 0.0022
UCCUGGAACACCUUGCUUAGUAUUUAGUUA,0.239 ± 0.032,0.00546 ± 0.0019
UCCUCCAACAGCUUGGAUAGUAUUUAGUUA,1.3 ± 0.053,0.0527 ± 0.0092
UCGACGUACAGCUUGCAUAGUAUUUAGAAA,0.288 ± 0.026,0.0106 ± 0.0026
UCCUCCUACAGCUAGCAUAGUAUUUAGUUA,0.838 ± 0.03,0.016 ± 0.0034
UCCUGCUACAGCUUGCAUAUAUUUAGUUA,0.408 ± 0.045,0.00397 ± 0.0033
UCCUGGAACAGCUUCCAUAGUAUUUAGAAA,0.00998 ± 0.0048,
UCCUCCUACAGCUUGCGAUAGUAUUUAGUUA,0.0601 ± 0.018,
UCCUGGUACAGGCUUGCAUAGUAUUUAGUUA,0.498 ± 0.059,0.0384 ± 0.0089
UCCUGCUGCAGCUUGCAUAGUAUUUAGUUA,1.27 ± 0.058,0.0512 ± 0.011
UGGAGCUAGAGCUUGCAUAGUAUUUAGUUA,0.707 ± 0.048,0.0402 ± 0.0068
